{"source": "paper PMC5540273", "about": "(PLoS ONE, 2017);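 also: KINOMEscan kinase panel screen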"}
{"system": "PAK7", "conditions": "concentration: 1 μM,replicates: in singlicate; n = 1", "units": {"%Inh": "%"}}
{"smiles": "COC(=O)Nc1nc2cc(Oc3ccc(NC(=O)Nc4cc(C(F)(F)F)ccc4Cl)cc3)ccc2[nH]1.Cl", "note": "[GW697465]", "%Inh": 2}
{"smiles": "CS(=O)(=O)c1cccc(CNc2nc(Nc3ccc4c(c3)[C@@H]3C[C@@H]4CNC3=O)ncc2C(F)(F)F)c1", "%Inh": 20}
{"smiles": "COc1cccc(C2=C(Nc3cccc(Cl)c3)C(=O)NC2=O)c1", "note": "[SB-341556]", "%Inh": 8}
{"smiles": "Cc1ccc2c(-c3ccnc(Nc4ccc(C(F)(F)F)cc4)n3)cnn2n1", "note": "[GW819776]", "%Inh": 0}
{"smiles": "CN1CCN(CCNc2nc3cc(Oc4ccc(NC(=O)Nc5cc(C(F)(F)F)ccc5F)cc4)ccc3[nH]2)CC1.Cl.Cl", "note": "[GW768504]", "%Inh": 0}
{"smiles": "COc1cc2c(Nc3ccc(NC(=O)c4ccccc4)cc3)ncnc2cc1OCCCN1CCOCC1", "note": "[GSK301329]", "%Inh": 0}
{"smiles": "COc1cccc(OC)c1C(=O)Nc1cccc(-c2nn3ccccc3c2-c2ccnc(Nc3cccc(F)c3)n2)c1", "note": "[GSK361065]", "%Inh": 0}
{"smiles": "Cc1cccc(-c2nc(Nc3ccncc3)c3sccc3n2)n1", "note": "[GW869641]", "%Inh": 2}
{"smiles": "C[C@@H](Oc1cc(-n2cnc3cc(-c4cnn(C)c4)ccc32)sc1C(N)=O)c1ccccc1Cl", "note": "[GSK580432]", "%Inh": 0}
{"smiles": "Cn1ccc2ncnc(Oc3ccc(NC(=O)Nc4cnn(C(C)(C)C)c4)c(Cl)c3)c21", "%Inh": 0}
{"smiles": "Cn1ccc2ncnc(Oc3ccc(NC(=O)Nc4ccnc(C(F)(F)F)c4)c(Cl)c3)c21", "%Inh": 0}
{"smiles": "C[C@@H](Oc1cc(-n2cnc3cc(-c4ccncc4)ccc32)sc1C(N)=O)c1ccccc1Cl", "note": "[GSK479719]", "%Inh": 94.2}
{"smiles": "c1ccc(Oc2ccc(Nc3ccnc4ccc(-c5ccccn5)cc34)cc2)cc1", "note": "[GW407034]", "%Inh": 7}
{"smiles": "COC(=O)c1cccc(NC(=O)NC2CCN(c3ccnc(NCc4ccc(F)cc4)n3)CC2)c1", "note": "[GSK1379860]", "%Inh": 0}
{"smiles": "COc1cccc(CNC(=O)NC2CCN(c3ccnc(Nc4cc(OC)c(OC)c(OC)c4)n3)C2)c1", "note": "(stereo not shown) [GSK1379765]", "%Inh": 1}
{"smiles": "Cn1ccc2ncnc(Oc3ccc(NC(=O)Nc4cccc(C(F)(F)F)c4)c(Cl)c3)c21", "%Inh": 1}
{"smiles": "O=C(NCC1CC1)c1ccc(-c2cc(C(=O)NC3CC3)ccc2F)cc1", "note": "[GW810445]", "%Inh": 4}
{"smiles": "O=c1[nH]cc(-c2ccc(O)cc2)c2sc(-c3ccncc3)cc12", "note": "[GSK1033723]", "%Inh": 5}
{"smiles": "Cn1ccc2ncnc(Oc3ccc(NC(=O)Nc4cncc(C(F)(F)F)c4)c(Cl)c3)c21", "%Inh": 0}
{"smiles": "Cc1ccc(Nc2ccnc(Nc3ccc4c(c3)CS(=O)(=O)C4)n2)cc1O.Cl", "note": "[GW579362]", "%Inh": 56}
{"smiles": "N#Cc1cccc(C(=O)NC2CCN(c3ccnc(Nc4ccc(F)cc4)n3)C2)c1", "note": "(stereo not shown) [GSK1379708]", "%Inh": 0}
{"smiles": "C[C@@H]1CNc2c(sc3ccc4nc(-c5ccc(O)cc5)ccc4c23)C(=O)N1", "%Inh": 0}
{"smiles": "C[C@@H]1CNc2c(sc3ccc4nc(-c5ccncc5)ccc4c23)C(=O)N1", "%Inh": 0}
{"smiles": "Cl.Nc1n[nH]c2cc(-c3ccccn3)ccc12", "note": "[GSK2189892]", "%Inh": 16}
{"smiles": "CCNCC(Cc1ccccc1)NC(=O)c1cc(Br)c(-c2ccnc3[nH]ccc23)s1.Cl.Cl", "note": "(stereo not shown) [GSK1383280]", "%Inh": 78}
{"smiles": "CN(c1ccc2c(c1)nc(NCc1ccc(F)cc1)n2C)c1ccnc(Nc2ccc(CS(C)(=O)=O)cc2)n1.Cl", "note": "[GW813244]", "%Inh": 0}
{"smiles": "COc1cc2ncn(-c3cc(OCC4CCCCC4)c(C(N)=O)s3)c2cc1OC", "note": "[GSK204559]", "%Inh": 1}
{"smiles": "O=C(Nc1ccc(Oc2ccc3nc(NC(=O)C4CC4)cn3n2)c(F)c1)c1cccn(-c2ccccc2)c1=O", "%Inh": 0}
{"smiles": "Cl.Cl.NC[C@H](CC1CCCCC1)NC(=O)c1ccc(-c2ccnc3[nH]ccc23)s1", "note": "[GSK1581428]", "%Inh": 68}
{"smiles": "CSc1nccc(-c2c(-c3ccc(F)cc3)ncn2CCCN2CCOCC2)n1.Cl", "note": "[SB-217146]", "%Inh": 0}
{"smiles": "CCOC(=O)N1CCC(n2cnc(-c3ccc(F)cc3)c2-c2ccnc(N)n2)CC1", "note": "[SB-219952]", "%Inh": 11}
{"smiles": "CS(=O)(=O)Nc1ccc(-c2ccnc3[nH]ccc23)cc1", "note": "[GSK993273]", "%Inh": 3}
{"smiles": "O=C(Nc1cccc(C(F)(F)F)c1)c1cccc(Oc2ccc3nccn3n2)c1", "%Inh": 0}
{"smiles": "O=C(NOCC1CC1)c1cc(Br)c(F)c(F)c1Nc1ccc(I)cc1Cl", "%Inh": 0}
